In the supplement of paper PMC10681739:

Legend:
RUNX1 [1] = target: RUNX1 (UniProt Q01196); experiment: RUNX1 binding intensity (PBM fluorescence), RUNX1 alone (arbitrary fluorescence units); higher = stronger binding; conditions: RUNX1 concentration 2 nM; ETS1 concentration 0 nM
Protocol: (§1)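 Cooperative gcPBM on 36-bp genomic probes with neighbouring ETS1 and RUNX1 sites. Recombinant human RUNX1 (2 nM) was incubated alone or with ETS1 (25 nM) and detected with anti-RUNX1 antibody plus Alexa488 secondary. Values are medians over 4 replicate spots; the RUNX1+ETS1 data were normalised to the RUNX1-only data. The probes sit in constant array flanks that are not printed.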

ETS1 = target: T1, ETS1 (UniProt P14921); experiment: ETS1 binding intensity (PBM fluorescence) in presence of RUNX1, normalised to ETS1-only experiment (arbitrary fluorescence units); higher = stronger binding; conditions: ETS1 concentration 1 nM; RUNX1 concentration 25 nM
T1 sequence: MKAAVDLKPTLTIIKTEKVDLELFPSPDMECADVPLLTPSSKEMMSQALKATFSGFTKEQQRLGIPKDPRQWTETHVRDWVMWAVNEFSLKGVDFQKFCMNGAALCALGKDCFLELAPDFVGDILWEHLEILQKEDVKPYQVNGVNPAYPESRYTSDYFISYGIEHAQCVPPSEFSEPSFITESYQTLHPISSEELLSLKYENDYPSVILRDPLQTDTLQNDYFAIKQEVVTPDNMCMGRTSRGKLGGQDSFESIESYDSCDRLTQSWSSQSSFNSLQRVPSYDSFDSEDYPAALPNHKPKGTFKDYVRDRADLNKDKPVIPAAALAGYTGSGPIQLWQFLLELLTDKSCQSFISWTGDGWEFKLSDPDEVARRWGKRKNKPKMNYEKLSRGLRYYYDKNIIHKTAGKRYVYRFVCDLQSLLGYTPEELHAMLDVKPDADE

RUNX1 [2] = target: RUNX1 (UniProt Q01196); experiment: RUNX1 binding intensity (PBM fluorescence) in presence of ETS1, normalised to RUNX1-only experiment (arbitrary fluorescence units); higher = stronger binding; conditions: RUNX1 concentration 2 nM; ETS1 concentration 25 nM
Protocol: as §1
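Throughout, for RUNX1 binding intensity (PBM fluorescence) in presence of ETS1, normalised to RUNX1-only experiment: Full-length recombinant human ETS1 or RUNX1 bound to double-stranded 36-bp genomic probes on microarrays, detected by protein-specific primary antibody and Alexa488 secondary, spot fluorescence as median of four replicate spots.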
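Throughout, for RUNX1 binding intensity (PBM fluorescence), RUNX1 alone: Full-length recombinant human RUNX1 bound to double-stranded 36-bp genomic probes on a high-density microarray, scored as Alexa488 fluorescence per spot via anti-RUNX1 antibody, median of four replicate spots.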

RUNX1, sequence (Q01196 whole entry): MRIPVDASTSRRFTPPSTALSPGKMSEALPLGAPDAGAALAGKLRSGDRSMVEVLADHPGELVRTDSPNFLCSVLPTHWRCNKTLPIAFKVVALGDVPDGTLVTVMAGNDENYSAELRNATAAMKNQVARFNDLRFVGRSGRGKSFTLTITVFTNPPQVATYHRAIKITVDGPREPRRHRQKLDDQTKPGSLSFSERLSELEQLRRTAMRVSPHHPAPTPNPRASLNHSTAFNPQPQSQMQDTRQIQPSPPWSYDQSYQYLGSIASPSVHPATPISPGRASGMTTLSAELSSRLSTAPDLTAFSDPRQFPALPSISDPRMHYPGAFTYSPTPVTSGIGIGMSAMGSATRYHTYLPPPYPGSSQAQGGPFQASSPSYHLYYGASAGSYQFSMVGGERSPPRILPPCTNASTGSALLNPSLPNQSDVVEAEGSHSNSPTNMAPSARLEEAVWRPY

| Sequence | RUNX1 binding intensity (RUNX1 [1]) | ETS1 binding intensity (ETS1) | RUNX1 binding intensity (RUNX1 [2]) |
| --- | --- | --- | --- |
| TGTAAGTCACTTCCTGTCGTGGTCAGGTCTCCTCTC | 873 | 7730 | 2370 |
| GATACAGTGCTCAGGAAACCACATGAAACCAGAGTA | 924 | 948 | 972 |
| TGCCTCACCTCACATCCGTTTGTGGCTGCCGAGTGC | 950 | 1310 | 1880 |
| AGCCCGCCGGAAACTAGCGTCACCGCGCCAAGGTTC | 691 | 1250 | 1160 |
| ACAAAGAAACCTACATCCTAAGCCACAGAATACAGC | 930 | 523 | 881 |
| CTGGGGAGGAAGCCTGAGGTGTGTGGTTTTGTTAAC | 1040 | 811 | 983 |
| GTAAAAGAGGAAGTAACACCTCCTTGCGGTTGAGAC | 1020 | 6840 | 3280 |
| CAGACAGGAGGCGGATGTGGGTGGCGCAGAATGAGC | 688 | 2250 | 1920 |
| TGAAACCCAGCAGGATGTGGGTTAACGGCAGGGGAG | 733 | 6440 | 2250 |
| CTCACAACTCGCGTCCGGCGGAGACCACAATTCCCG | 863 | 530 | 1230 |
| CTGTCATCTTCCTGACAGCACGCCCACAAAGGACCA | 843 | 377 | 916 |
| CAGTTTGCCCCGGATGTTGACCGCCTTGAAGTCGTA | 910 | 4900 | 1380 |
| AAGGTGGAAAAAGGATGTGGTTCTAAGCTGGCTTCT | 735 | 1120 | 1020 |
| TGTTCAGGAACAGGAAATGAAACCCCGCAGCTTTGA | 748 | 11300 | 1150 |
| ACGTACGGGATGTGGGAGGTTTGTTTTGACCACACC | 830 | 936 | 1160 |
| CTCCTTCCTGATCGGGCAGGAACTAACCACAGGAGG | 825 | 2480 | 1130 |
| GAAGCCAGGAAATGGTGCGTGTGCGGGGCCGGGCGC | 663 | 1010 | 935 |
| CACCAGGACGCAACAGGAAACCACAAAGGCCTGAGA | 2660 | 6500 | 5270 |
| TCCCCTCTCCCCATCCGCCCGAGACCACAGCCACTC | 1340 | 495 | 1570 |
| CTCCCACATCCGAAGCGGCGCAACCCACAACAGCCT | 1120 | 344 | 1620 |
| CCTCTTGGTTTCCTGTCCCTCACCACAAGAAGCAGT | 1540 | 1520 | 4520 |

| Sequence | RUNX1 binding intensity (RUNX1 [1]) | ETS1 binding intensity (ETS1) | RUNX1 binding intensity (RUNX1 [2]) |
| --- | --- | --- | --- |
| TAAGGATGTGTGGCTTCCAGATCAAAAACCGCAAAA | 7590 | 3920 | 10600 |
| GGCAACCCAAGGAAGTATCTCTGAAACCACACAACA | 1040 | 1190 | 1110 |
| GTACTGAGTCACAGGAAACCACAAGGGAAGGGTCCC | 1570 | 4720 | 3070 |
| ATCATCTAGGAGACAGGATGTGGTTAGGGTGTTAAA | 1070 | 59800 | 7840 |
| AAATCACATACCCGGAAACCACATGCACAGAAGTGG | 1090 | 3060 | 2090 |
| GCTGACCCGGAAGCGCTCGTGACCACCATCTCCGAC | 912 | 2590 | 1370 |
| CGGGGACCACTGTCAGGATGTGGTCACTGGAGTCAC | 707 | 8350 | 1420 |
| CCTCCTCCAGACCATCCTGGAAACCACTGCCGTTCT | 1380 | 488 | 1360 |
| GCAGAAGGATTTCCTGTTTCAGGCAACCACAGCGAC | 773 | 2450 | 1510 |
| GGGGAAGAGGGGAGGATGTCTGAGGTTTTAATTGTA | 861 | 689 | 793 |
| CCGGGCGCCACTTCCGGTCCCCGTGGTCACGTGACC | 904 | 16100 | 3740 |
| ACCAGCAACGGAAATCAGATCTCTTGTGGTTATTAT | 994 | 7160 | 1680 |
| ATAGAAACTACAGGAAATACTGTGGTCAGGTTTTGA | 822 | 9500 | 1380 |
| ACGAGGTTGGCCTCATCCGGTGGTTTTCGCAGCACG | 837 | 1280 | 1710 |
| AGGTTCTCCAGAGGAGGAAGTGGTTTGCTGCAGGCT | 755 | 4400 | 971 |
| GAGTTCCGCCTCGCCGTTTGTCCCTTGCGGTACCCG | 890 | 620 | 2030 |
| GCCGGTGAGGGCGGAAGTGGTAAGACTGACGTGTCC | 709 | 8740 | 2490 |
| GAAATGAAGGCCGGATGTCAGTAACCACAAACGAGC | 1040 | 47500 | 11000 |
| GCAGAGAGGAAGTGTGGGGGTGGAGGAGGCCGCAGA | 828 | 973 | 1000 |
| GCCACATATTTCCTGTGACAACCCTGTGGTGTGGCT | 848 | 723 | 1640 |
| GCGCCCGGAAGGAAGGCTGGGGTAGGTTGTGGTTTC | 830 | 2740 | 1140 |
